From PubChem BioAssay (NCATS)
Records with an inconclusive call do not appear. A call without a number means that no potency is given here. A number with no mark means an inactive call. Activity calls are given as the source filed them. Calls follow the shape of the dose curve; as a rule, active = well fitted inhibition curve with a large enough effect; inconclusive = small, poorly fitted or top-dose-only effect; inactive = no such curve, though single readings can be large or run the other way.

Tests used:
[1] = tested on: Zika virus NS2B-NS3 protease (unlinked complex); assay: Primary screen GU Rhodamine qHTS for Zika virus inhibitors: Unlinked NS2B-NS3 protease assay (AID 1347159); also: nearly all actives have a fitted effect of over 60% in size
How it was run: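 Enzyme 25 nM in Tris-HCl pH 8.0 + 0.01% Tween 20; compounds up to 114 microM, 15 min RT dark; + Rhod110 substrate 1.5 microM; read t0 and 15 min; delta fluorescence → % inhibition → 4-parameter Hill fit.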

[2] = tested on: Zika virus NS2B-NS3 protease (linked construct); assay: Primary screen NINDS Rhodamine qHTS for Zika virus inhibitors (AID 1347160); also: nearly all actives have a fitted effect of over 55% in size
How it was run: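 Enzyme (25 nM, linked NS2B-NS3) was preincubated 15 min with compound in 10 mM Tris-HCl pH 8.0, 0.01% Tween 20. Rhodamine110 substrate (1.5 microM) was then added and fluorescence read at start and after 15 min.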

Structure (SMILES)	Potency [1]	Potency [2]	activity change, negative = inhibition [1]	outcome [2]
CCOC(=O)c1ccc(N(C)c2csc(-c3ccccc3)n2)cc1	inactive	inactive	–	–
CNC(=O)[C@H]1O[C@@H](n2cnc3c(NCc4ccc(N)c(I)c4)ncnc32)[C@H](O)[C@@H]1O	–	–	10.8% [at 19.1 µM]	inactive [at 10.7 µM]
OC[C@H]1O[C@@H](Oc2cc(O)cc(/C=C/c3ccc(O)cc3)c2)[C@H](O)[C@@H](O)[C@@H]1O	inactive	inactive	–	–
CC1=CC(=O)CC(C)(CO[C@@H]2O[C@H](CO)[C@@H](O)[C@H](O)[C@H]2O)C1(O)/C=C/C(C)=C/C(=O)O (stereo partly drawn)	inactive	inactive	–	–
COC(=O)[C@@]1(C)CC[C@]2(C(=O)O[C@@H]3O[C@H](CO)[C@@H](O)[C@H](O)[C@H]3O)CC[C@]3(C)C(=CCC4[C@@]5(C)CC[C@H](O[C@@H]6O[C@H](C(=O)O)[C@@H](O)[C@H](O)[C@H]6O)C(C)(C)C5CC[C@]43C)[C@@H]2C1 (stereo partly drawn)	inactive	inactive	–	–
CO[C@H]1C=C2C(CC[C@H](O[C@@H]3O[C@H](CO)[C@@H](O)[C@@H](O)[C@H]3O)C2(C)C)[C@]2(C)CC[C@]3(C)C([C@H](C)C(O)C(C=C(C)C)O[C@@H]4O[C@H](CO)[C@@H](O)[C@@H](O)[C@H]4O)CC[C@@]3(C)C12 (stereo partly drawn)	inactive	inactive	–	–
NCCOCCOCCNC(=O)Cc1ccc(Nc2nc(NCc3ccc(F)cc3)nc(NCC3CCCCC3)n2)cc1	inactive	inactive	–	–
CC[C@H]1OC(=O)C[C@@H](O)[C@H](C)[C@@H](O[C@@H]2O[C@H](C)[C@@H](O)[C@H](N(C)C)[C@H]2O)[C@@H](CCN2C[C@H](C)C[C@H](C)C2)C[C@@H](C)C(=O)/C=C/C(C)=C/[C@@H]1CO[C@@H]1O[C@H](C)[C@@H](O)[C@@H](OC)[C@H]1OC	inactive	inactive	–	–
CCC(CCO[C@@H]1O[C@H](CO[C@H]2OC[C@](O)(CO)[C@H]2O)[C@@H](O)[C@H](O)[C@H]1O)C(C)(C)O (stereo partly drawn)	inactive	inactive	–	–
C=C1CC[C@H]2[C@@](C)(CCC[C@@]2(C)C(=O)O)[C@@H]1CCC(C)CCO (stereo partly drawn)	inactive	inactive	–	–
COC(=O)C1=CO[C@@H](O[C@@H]2O[C@H](COC(=O)/C=C/c3cc(OC)c(O)c(OC)c3)[C@@H](O)[C@H](O)[C@H]2O)[C@@H]2C(CO)=CC[C@H]12	inactive	inactive	–	–
CC(=O)OCC1=C[C@H](O)[C@@H]2C(C(=O)O)=CO[C@@H](O[C@@H]3O[C@H](CO)[C@@H](O)[C@H](O)[C@H]3O)[C@H]12	inactive	inactive	–	–
CC(C)CC(=O)O[C@@H]1OC=C(CO[C@@H]2O[C@H](CO[C@@H]3O[C@H](CO)[C@@H](O)[C@H](O)[C@H]3O)[C@@H](O)[C@H](O)[C@H]2O)[C@H]2C[C@H](O)[C@@H](CO)[C@@H]12	inactive	inactive	–	–
CCOC(=O)N1CCC(NCCNC(=O)c2ccccc2C)CC1	inactive	inactive	–	–
CC(=O)O[C@H](C[C@@H](C)[C@H]1C(=O)[C@H](O)[C@@]2(C)[C@@H]3CCC4C(C)(C)[C@@H](O[C@@H]5OC[C@H](O)[C@H](O)[C@H]5O)CC[C@@]45C[C@@]35CC[C@]12C)[C@@H]1OC1(C)C (stereo partly drawn)	inactive	inactive	–	–
Clc1ccc2c(c1)C1=NCCN1c1c(-c3noc(C4CC4)n3)ncn1-2	inactive	inactive	–	–
COc1ccc2c3c1O[C@H]1C[C@@H](O)C=C[C@@]31CCN(C)C2	inactive	inactive	–	–
CC(=O)c1c(C)cc(O[C@@H]2O[C@H](CO)[C@@H](O)[C@H](O)[C@H]2O)cc1O	inactive	inactive	–	–
CC1(C)C(=O)N2c3ccccc3[C@]3(CC(n4cnc5ccccc5c4=O)C(=O)O3)[C@H]2N1O (stereo partly drawn)	inactive	inactive	–	–
C=C1[C@H]2CC[C@]3(O)[C@@](CC[C@@H]4[C@](C)(C(=O)O)CCC[C@]43C)(C2)[C@H]1OC(=O)/C(C)=C\C	inactive	inactive	–	–
C=C1CCC[C@]2(C)C[C@]3(O)OC(=O)C(C)=C3C[C@@H]12	inactive	inactive	–	–
O=C(/C=C/c1ccc(O)cc1)OCC1=CC2OC(=O)C3=CO[C@@H](O[C@@H]4O[C@H](CO)[C@@H](O)[C@H](O)[C@H]4O)[C@H]1[C@@H]32 (stereo partly drawn)	inactive	inactive	–	–
CC(C)(O)CNc1nc(Nc2ccnc(C(F)(F)F)c2)nc(-c2cccc(C(F)(F)F)n2)n1	inactive	inactive	–	–
CC1(C)CC[C@]2(C(=O)O[C@@H]3O[C@H](CO)[C@@H](O)[C@H](O)[C@H]3O)CC[C@]3(C)C(=CCC4[C@@]5(C)C[C@@H](O)[C@H](O)C(CO)(CO)C5CC[C@]43C)C2[C@@H]1O (stereo partly drawn)	inactive	inactive	–	–
